According to ChEMBL document CHEMBL3988442, “University of Dundee, Small-Polar-MMV Screening Library” (2021):

The compounds below were run against Shiga toxin 2 (Escherichia coli O157:H7) (UniProt P09385+P09386) (assay: E. coli 0.157:H7 Shiga Toxin SOP - stx2 screening assay). Settings: 30 µM.
Assay type: functional
Design: scale not given: direction of the effect not stated beside the values

Compound | Percent Effect [%]
CC(NC(=O)N1CCN(c2ccc(Cl)cc2)CC1)C(=O)N1CCSCC1 (stereo not given) | 11.9
O=C1COC2(COCCN(Cc3ccsc3)C2)CN1c1ccc(F)cc1 (stereo not given) | -4.46
CN1CCCc2cc(CNC(=O)c3ccc(NC4CC4)nc3)ccc21 | -12.6
CCC(C)NC(=O)N1CCCn2cnc(CO)c2C1 (stereo not given) | -0.62
COCCC(=O)N1CC[C@@H](N(C)C)[C@@H]1Cc1ccccc1 | 2.6
Fc1cccc(N2C[C@H]3CCN(c4cccnc4)C[C@H]3C2)c1 | -16.5
Cc1ncsc1C(=O)N(Cc1cccnc1)C1CC1 | 5.93
Cc1nc(N2CCN(C(=O)c3ccsc3)CC2)c2cnn(C)c2n1 | 0.569
CCOCCn1nc(C)cc1C(=O)N1CCOCC(CO)C1 (stereo not given) | -28
Cc1cncc(C2CCCN(C(=O)c3scnc3C)C2)n1 (stereo not given) | -1.58
CCC(C)(C)NC(=O)Cn1nc(C)nc1-c1cccc(C)c1 | 5.46
COc1ccc(-c2nnc(SCC(=O)NCC(C)C)[nH]2)c(OC)c1 | 6.1
O=C(NC1(c2cccc(F)c2)CCOCC1)c1ccccn1 | -49.2
Cc1ccc(-c2cc(CN3CCCC(Cn4cncn4)C3)on2)cc1 (stereo not given) | -31.3
CC(C)c1ncc2c(n1)CN(Cc1nc(-c3cccs3)no1)CC2 | 13.1
CN(C)C(=O)[C@@H]1C[C@@H]2CCN(Cc3ccc4c(c3)OCO4)C[C@@H]2O1 | 3.86
Cc1csc(N2CCCN(Cc3noc(C)n3)CC2)n1 | -19.8
CC(=O)Nc1nc(CN2CCCC2Cn2cc(C)cn2)cs1 (stereo not given) | -25.9
Cc1cc(=O)[nH]c(SCC(=O)N(C)CC2Cc3ccccc3CN2C)n1 (stereo not given) | 5.78
COc1ccccc1CNC(=O)N1CCCC(NS(C)(=O)=O)C1 (stereo not given) | 23.8

Compound | Percent Effect [%]
CN(C)CCN1CCCC12CCN(C(=O)c1cnccn1)CC2 | 0.984
Cc1ccc(CN2CCC3(CC2)CC(c2cccnc2)CO3)s1 (stereo not given) | -7.07
CN(C)S(=O)(=O)N1C[C@@H](Oc2ccccn2)[C@H]2OCCC[C@H]21 | -15.9
CC(C)c1nc(C2CCCN(C(=O)CCCn3cncn3)C2)no1 (stereo not given) | 9.71
CN1CCC(Oc2ccc(NC(=O)c3ccccc3Br)cc2)CC1 | -69.6
Cn1ccc(C(=O)N2CCCC(Cc3cccc4ncccc34)C2)n1 (stereo not given) | -7.58
O=C(c1nc(=O)[nH][nH]1)N1CCCC(c2cc(C(F)(F)F)[nH]n2)C1 (stereo not given) | -21.8
Nc1cc(CCCNC(=O)NC2CC2)nn1-c1ccccc1 | -2.96
CN(C)C(=O)c1ccc2c(c1)N(C)C(CC(=O)NCc1ccno1)CO2 (stereo not given) | -9.52
CN(C)S(=O)(=O)N1CC[C@]2(C[C@H](Oc3ncccc3F)CO2)C1 | 2.42
Cc1cc(C)nc(Nc2cc(C3CCCN(C)C3)nc(C)n2)n1 (stereo not given) | -0.428
Cc1cn[nH]c1C1CCCCN1C(=O)CCN1CCCCCC1 (stereo not given) | 28.2
CC(Cn1cccn1)NC(=O)Nc1nnc(C2CC2)s1 (stereo not given) | 7.79
Cc1oc(C(=O)O)cc1S(=O)(=O)Nc1cc(Cl)ccc1F | 17.5
COCCO[C@@H]1CCN(C(=O)c2ccc(C)o2)[C@@H]1Cc1cnn(C)c1 | 2.85
N#Cc1ccccc1N1CCCN(C(=O)CCc2nccs2)CC1 | 9.06
COc1ccc(NC(=O)CNc2cccc3c2CCCC3)c(OC)c1 | -28.6
CC(C)C(C(=O)N1CCC(Nc2cccnn2)CC1)n1cncn1 (stereo not given) | 12.4
CS(=O)(=O)NC[C@H]1OC[C@@H]2CCN(Cc3ccc(F)cc3)C[C@@H]21 | -21.2
O=C(O)c1nnn(Cc2cccc(C(F)(F)F)c2)c1-c1cccnc1 | -46.6
